The campaign covered roughly 360,000 compounds. About 11,000 (3.1%) were called active. A call without a number means that no potency is given here. About 4% were inconclusive and are not listed. The call rests on the fitted dose curve; in most records, active means well fitted inhibition curve with a large enough effect; inconclusive means small, poorly fitted or top-dose-only effect; inactive means no such curve, though single readings can be large or run the other way. The sample as a whole holds a higher share of actives than the screen did.
target: Schistosoma mansoni thioredoxin glutathione reductase (TGR) (UniProt Q962Y6); experiment: qHTS Assay for the Inhibitors of Schistosoma Mansoni Peroxiredoxins; details: purified TGR, DTNB reduction, TNB absorbance 405 nm; series mostly up to 114 µM; further: nearly all actives have a fitted effect of over 60% in size
Method in brief: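 First, TGR (20 nM dispensed) and NADPH were mixed with compound. Second, a 15 min room-temperature incubation followed. Third, further NADPH and then DTNB were added to start the reaction. Finally, TNB absorbance was monitored kinetically.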
Potency means the concentration at half of the fitted maximal effect.

| Structure (SMILES) | Potency |
| --- | --- |
| N#CCCN1CCN(S(=O)(=O)c2ccc(S(=O)(=O)N3CCCC3)cc2)CC1 | inactive |
| COc1ccc(-c2cc(C(F)(F)F)nc(SCC(=O)N(C)Cc3ccccc3)n2)cc1OC | inactive |
| COc1cn(CC(=O)Nc2cccc(C)c2C)c(CN2CCCCC2)cc1=O | inactive |
| COc1ccccc1CNS(=O)(=O)c1ccc(C)cc1 | inactive |
| O=c1oc(-c2ccco2)nc2sc3c(c12)CCCCC3 | inactive |
| CC(C)(C)C1C/C(=C/c2ccco2)C(=O)/C(=C/c2ccco2)C1 (centres undefined) | 39.8 µM (active) |
| CCOC(=O)c1ccc(-c2ccc(C(=O)Nc3cccnc3)o2)cc1 | inactive |
| COc1cccc(OCCn2c(-c3ccc(Br)cc3)nc3ccccc3c2=O)c1 | inactive |
| Cc1cc(C(=O)NC2CCCc3c2cnn3-c2cccc(C)c2C)c(C)o1 (centres undefined) | 35.5 µM (active) |
| Cc1ccc(C(=O)Oc2ccc(C(=S)N3CCOCC3)cc2)cc1 | inactive |
| COc1ccc(CCNC(=O)CCc2c(C)nc3c(c(C)nn3-c3ccc(C)c(C)c3)c2C)c(OC)c1OC | inactive |
| COc1ccc(C(=O)COC(=O)CCCC(=O)Nc2cc(C(F)(F)F)ccc2Cl)cc1 | inactive |
| CCCC(=O)Nc1cc(C(=O)NCc2ccc(OC)cc2)ccc1S(=O)(=O)c1ccc(Cl)cc1 | inactive |
| CCOC(=O)c1cc2n(c1N)-c1ccccc1C2=O | 31.6 µM (active) |
| COc1ccc(CNC(=O)C2=Cc3cccc(OC)c3OC2)cc1OC | inactive |
| CCOC(=O)C(=Cc1ccccc1OC)C(=O)OCC | 28.2 µM (active) |
| C=CCn1c(SCc2c(C)noc2C)nc2sc3c(c2c1=O)CCC(C)C3 (centres undefined) | inactive |
| COc1ccccc1N1CCN(c2ccc(=O)n(CC(=O)NCc3ccc(OC(C)C)cc3)n2)CC1 | inactive |
| CSc1ccc(C2c3c(oc4ccccc4c3=O)C(=O)N2CCCN2CCOCC2)cc1 (centres undefined) | inactive |
| Cc1ccc(F)cc1S(=O)(=O)N1CCC(c2nc3ccccc3s2)CC1 | inactive |
| Cc1ccc(N2C(=O)CC(N3CCSCC3)C2=O)c(C)c1 (centres undefined) | 50.1 µM (active) |
| O=C(c1cc(-c2ccco2)nc2ccccc12)N(Cc1nnc(-c2ccc(Cl)cc2)o1)C1CC1 | 8.91 µM (active) |
| CCOCCCNC(=O)c1c(NC(=O)c2nc(SC)ncc2Cl)sc2c1CCCC2 | inactive |
| O=C(/C=C/NCc1ccc(F)cc1)c1ccccc1 | inactive |
| Cc1cccc(NC(=O)Cn2cc(S(=O)(=O)Cc3ccccc3Cl)c3ccccc32)c1 | inactive |

| Structure (SMILES) | Potency |
| --- | --- |
| COc1ccccc1NC(=O)Cn1cnc2ccc(S(=O)(=O)N3CCC(C)CC3)cc2c1=O | inactive |
| CCc1ccc(CNC(=O)c2cc3cc4ccc(OC)cc4nc3o2)cc1 | inactive |
| CCc1cc(C(c2ccccc2OC)N2CCOCC2)c(NC(=O)c2ccccc2)s1 (centres undefined) | 20 µM (active) |
| Cc1cccc(Cn2c(CN3CCC(C(=O)NCc4ccccc4Cl)CC3)cc3ccccc32)c1 | inactive |
| COC(=O)c1ccc(OC)c(Cn2c(=O)n(Cc3ccccc3)c(=O)c3c2c2cc(OC)ccc2n3C)c1 | inactive |
| CC(C)c1ccc(NC(=O)CN(C)S(=O)(=O)c2ccc3c(c2)c(=O)n(C)c(=O)n3C)cc1 | inactive |
| Cc1ccc2nc(SCC(=O)N3CC(C)OC(C)C3)nc(=O)n2c1 (centres undefined) | inactive |
| Cc1ccc(Cn2c(CNC(=O)Cc3cccc(C)c3)nc3cccnc32)cc1 | inactive |
| CCc1ccccc1NS(=O)(=O)c1ccc2nc(-c3ccccc3)[nH]c2c1 | inactive |
| Cc1ccccc1CSc1nc2c([nH]c3ccccc32)c(=O)n1C | inactive |
| Cn1c(=O)c([N+](=O)[O-])c(Oc2ccccc2)c2ccccc21 | 2.82 µM (active) |
| O=C(CSc1nc(=O)[nH]c2c1CCCC2)Nc1cc(C(F)(F)F)ccc1Cl | inactive |
| CCN1C(=O)[C@H]2[C@@H](c3ccc(-c4ccc(F)cc4)cc3)N[C@@](Cc3ccccc3)(C(=O)OC)[C@H]2C1=O | inactive |
| CC(C)(C)c1ccc(C(=O)Nc2ccc3c(c2)CCCN3C(=O)c2cccs2)cc1 | inactive |
| Cc1ccccc1-c1nc2scc(CCNC(=O)C(=O)Nc3ccc(F)cc3F)n2n1 | inactive |
| C=CCC1(CC=C)CCCN1C(=O)CC1C(=O)NCCN1Cc1ccccc1OC (centres undefined) | inactive |
| Cc1ccc(S(=O)(=O)c2c(Nc3cccc(Cl)c3)sc(C(=O)c3ccc4c(c3)OCO4)c2N)cc1 | inactive |
| COc1ccc(CNC(=O)CS(=O)Cc2nc(-c3cccc(C)c3)oc2C)cc1 (centres undefined) | inactive |
| CC(C)CN1CCN(Cc2ccccc2C(F)(F)F)CC1CCO (centres undefined) | inactive |
| CC(C)NC(=O)c1nn(-c2ccccc2F)nc1CO | inactive |
| COC(=O)c1sccc1NN1C(=O)c2ccccc2C1=O | inactive |
| Cc1ccccc1CS(=O)(=O)CC1Nc2ccc(C(=O)NCc3ccc(Cl)cc3)cc2NC1=O (centres undefined) | inactive |
| Cc1noc2ncnc(NCc3ccccc3Cl)c12 | inactive |
| Cc1cc(C)nc(NS(=O)(=O)c2ccc(NC(=O)c3cc(=O)c4ccc(C)c(C)c4o3)cc2)n1 | inactive |
| CCN(c1ccc(Cl)cc1)S(=O)(=O)c1nnc(NC(=O)c2ccco2)s1 | inactive |

| Structure (SMILES) | Potency |
| --- | --- |
| CN(Cc1ccccc1)C(=O)CCS(=O)(=O)c1cc(Br)cc2c1N(C(=O)C1CC1)CC2 | inactive |
| Cc1cc(C)c([N+](=O)[O-])cc1-c1ccc(/C=N/NC(=O)c2nonc2N)o1 | inactive |
| Cc1ccc(CN2CCNC(=O)C2CC(=O)NCc2csc(C(C)C)n2)cc1 (centres undefined) | inactive |
| CN(Cc1ccccc1)S(=O)(=O)c1ccc(F)c(C(=O)Nc2cccc(Cl)c2Cl)c1 | inactive |
| COC(=O)c1sccc1NC(=O)CCC1CCCC1 | inactive |
| Cc1nc(SCC(=O)Nc2ccc(C(=O)O)cc2)n[nH]1 | inactive |
| Cn1c(=O)c2c(-c3ccccc3Br)n(Cc3ccccc3)cc2n(C)c1=O | inactive |
| Cc1ccc(-c2cc(C(=O)N/N=C/C=C/c3ccco3)c3ccccc3n2)cc1C | 39.8 µM (active) |
| CCOc1ccc(NC(=O)c2cnn(-c3ccccc3)c2-n2cccc2)cc1 | inactive |
| Cc1ccc(NC(=O)C(=O)NCC(c2cccnc2)N2CCOCC2)cc1 (centres undefined) | inactive |
| COc1ccccc1CNC(=O)CCCn1c(=O)c2ccccc2n(CC(=O)Nc2ccc(C)cc2Cl)c1=O | inactive |
| COc1cc(Cl)c(C)cc1NC(=O)CSc1nnc(-c2cccnc2)n1Cc1ccco1 | 44.7 µM (active) |
| CCOC(=O)c1c(-c2ccc(-c3ccccc3)cc2)csc1NC(=O)CCC(=O)O | inactive |
| CSc1sc(C(=O)NC(=O)NCc2cccnc2)c(C)c1-c1ccon1 | inactive |
| COc1cc(C(=O)Nc2ccc(OCc3cc(=O)n4ccc(C)cc4n3)cc2)cc(OC)c1OC | inactive |
| O=C(CCc1cn(Cc2ccc(F)cc2)c2ccccc12)NC1CCCCC1 | inactive |
| Cc1cc(C(=O)NNC(=S)Nc2ccccc2C)cs1 | inactive |
| COc1cc(NC(=O)CSc2nc3nc(C)c(Cc4ccc(C)cc4)c(C)n3n2)cc(OC)c1OC | inactive |
| O=C1NC(=O)N(Cc2ccco2)C(=O)/C1=C\c1ccc(-c2ccc(F)cc2)o1 | 11.2 µM (active) |
| Cc1cc(OC(C)C(=O)Nc2sc3c(c2C(N)=O)CCCC3)ccc1Cl (centres undefined) | inactive |
| Cc1ccc(NC(=O)C2CCN(S(=O)(=O)c3cc(-c4noc(C)n4)ccc3C)CC2)c(C)c1 | inactive |
| CCCNC(=O)c1ccc2c(c1)ncn2-c1ccc(C)cc1C | inactive |
| COc1ccc(-c2c3c(=O)n(C)c(=O)n(C)c3c3c(C)nc4ccccc4n23)cc1 | inactive |
| Cc1cccc(NC(=O)c2ccc([N+](=O)[O-])o2)c1 | 31.6 µM (active) |
| CCOc1ccc(/C=C(\C#N)c2nc3ccccc3c(=O)[nH]2)cc1OC | inactive |

| Structure (SMILES) | Potency |
| --- | --- |
| CC(C)(C)c1ccc(S(=O)(=O)N2CCN(C(=O)c3cc(-c4ccc(Br)cc4)n[nH]3)CC2)cc1 | inactive |
| COc1cc(C2CC(=O)c3cnc(NC(C)=O)nc3C2)cc(OC)c1OC (centres undefined) | inactive |
| Cc1ccc(NC(=O)c2oc3ccccc3c2NC(=O)Cc2cccs2)cc1 | inactive |
| Cc1ccc(NS(=O)(=O)c2ccc3c(c2)n(C)c(=O)c(=O)n3C)c(C)c1 | inactive |
| COC(=O)C1=C(C)N(C(C)c2ccccc2)C(=O)/C1=C\c1ccco1 (centres undefined) | 31.6 µM (active) |
| C/C(=C\c1ccco1)C1Nc2cccc3cccc(c23)N1 | 3.55 µM (active) |
| COc1ccc(CNC(=O)CSc2nc3ccccc3nc2Cc2ccccc2)cc1 | inactive |
| CC1=Nc2cc(C(=O)NCc3ccc(C)cc3)ccc2Sc2ccc(Cl)cc21 | inactive |
| CCC1(C)Cc2c(sc3[nH]c(=S)n(Cc4ccccc4)c(=O)c23)CO1 (centres undefined) | inactive |
| O=C(CCCC(=O)N1CCN(c2cccc(Cl)c2)CC1)c1ccccc1 | inactive |
| CCOc1ccc(NC(=O)c2cc(S(=O)(=O)N3CCCC3)c[nH]2)cc1 | inactive |
| Cc1ccc(C)c(N2CCN(CCCNC(=O)Nc3ccc(Cl)cc3)CC2)c1 | inactive |
| COc1cccc(CNC(=O)Cn2c(=O)c3cccn3c3ccc(F)cc32)c1OC | inactive |
| CCCCC(CC)CNC(=O)C1CCN(S(=O)(=O)c2cccc3nsnc23)CC1 (centres undefined) | inactive |
| O=c1cc(-c2ccccc2)n2c(SCc3ccccc3)nnc2[nH]1 | inactive |
| CCOc1ccc(N2C(=O)CC(N(CCc3ccc(OC)c(OC)c3)C(=S)Nc3ccccc3)C2=O)cc1 (centres undefined) | inactive |
| COc1ccc(C)cc1NC(=S)N1CCOCC1 | 17.8 µM (active) |
| CCC(=O)N1CCc2cc(Br)cc(S(=O)(=O)CCC(=O)N3CCN(c4ccc(F)cc4)CC3)c21 | inactive |
| Cc1nnc(SCC2=C(C(=O)O)N3C(=O)C(NC(=O)Cn4nc(C)c(Cl)c4C)C3SC2)s1 (centres undefined) | 10 µM (active) |
| O=[N+]([O-])c1cc(S(=O)(=O)CCCN2CCOCC2)ccc1F | 7.08 µM (active) |
| COc1cccc(NC(C)=[N+](C)CCNS(=O)(=O)c2ccc(Cl)cc2)c1 | 31.6 µM (active) |
| C/C=C(/C)C(=O)Nc1cccc(C2=NOC3(C2)C[C@@H](C(N)=O)N(C(=O)C2(C)CC2)C3)c1 (some centres undefined) | inactive |
| COc1ccc(OCCC(=O)c2ccc(OC)cc2)cc1 | 1.78 µM (active) |
| COc1ccccc1-c1nnc(C2CCN(C(=O)c3ccc(Cl)cc3)CC2)o1 | inactive |

— PubChem BioAssay AID485364 (National Center for Advancing Translational Sciences (NCATS), 2010)
